# Shiga toxin inh – blocks Shiga toxin action in Vero cells | Vero cells, Shiga toxin protein synthesis inhibition reporter | inhibition, % at 38.7 µM | 9.2% of 290,000 active | AID 2315; in the data active means inhibition mostly above about 28%, no sharp cut-off; inactive means mostly below about 43%; further: 0% is about no effect
# Pf growth 48h – inhibits P. falciparum growth in the first generation, 48 h | 5.9% of 310,000 active | AID 504832 | Potency, µM (series often up to 28.7 µM), inactives show top-dose activity change, negative = inhibition, most hits filed as inhibitors | P. falciparum luciferase growth in erythrocytes, 48 h; active means well fitted inhibition curve with a large enough effect; inconclusive means small, poorly fitted or top-dose-only effect, or another doubt; inactive means no such curve, though single readings can be large or run the other way; further: potency means the concentration at half of the fitted maximal effect; on the % scale 0 is the no-effect control and ±100 the full control effect
#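 In quantitative HTS format, infected erythrocytes bearing luciferase-reporter parasites were treated for a single generation at 37 C. Luminescence after adding detection reagent served as the growth measure.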
# NS1 function inh – inhibitors of influenza NS1 protein function; 0.4% of 270,000 active; Potency, µM (doses to about 46.1 µM), for inactives: at the top dose activity, positive = more growth; further: potency means the concentration at half of the fitted maximal effect; actives are rising curves; nearly all actives have a fitted effect of over 50% in size
#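 S. cerevisiae expressing influenza A NS1, grown in glucose, washed, then diluted 1:100 into pH 6.0 -URA galactose medium with 23 nl compound. Growth recovery read as OD600; NS1-free strain serves as control.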
# Cycloheximide cs – affects cycloheximide protein synthesis inhibition readout, counter-screen | 12% of 300,000 active | cell reporter, cycloheximide protein synthesis inhibition counterscreen | max response, %; in the data active means max response mostly above about 13%, no sharp cut-off; inactive means mostly below about 14%; further: read at 38.3 µM for the half of the compounds with a filed dose; 0% is about no effect
# Pf growth 96h – P. falciparum growth inhibition at 96 hour, primary screen for plastid delayed-death inhibitors. P. falciparum luciferase reporter growth, 96 h. Potency, µM (doses to about 28.7 µM), inactives show at the top dose activity change, negative = inhibition, hits mostly inhibitors. 6.9% of 320,000 active; active means well fitted inhibition curve with a large enough effect; inconclusive means small, poorly fitted or top-dose-only effect, or another doubt; inactive means no such curve, though single readings can be large or run the other way; further: potency means the concentration at half of the fitted maximal effect; on the % scale 0 is the no-effect control and ±100 the full control effect
#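 Luminescence readout: decreased luciferase signal marks inhibited growth of reporter-expressing P. falciparum in infected red cells (2% hematocrit, 0.05% parasitemia final), exposed to compound two generations (96 h, 37 C, 5% CO2).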
# SARS PLpro yeast – inhibitors of SARS-CoV papain-like protease in yeast; S. cerevisiae expressing SARS-CoV PLpro, growth rescue; Potency, µM (series often up to 32.9 µM), without a hit: top-dose activity, positive = growth rescue, most hits filed as activators; 0.19% of 330,000 active; AID 485353; further: potency means the concentration at half of the fitted maximal effect; 0% is about no effect; nearly all actives have a fitted effect of over 55% in size
# An asterisk follows results filed as active; i = inactive; u = inconclusive; x = not tested or not shown; [ ] = remark or other dose. Rows were chosen to be rich in hits. Some 21% of all compounds tested hit in one or more screens of this group. Unless noted, the call rests on the fitted dose curve.
SMILES,Shiga toxin inh,Pf growth 48h,NS1 function inh,Cycloheximide cs,Pf growth 96h,SARS PLpro yeast
Fc1ccc(NC(=S)Nc2ccc3nccnc3c2)cc1,49,20%,-2%,38*,38%,-1%
Cc1ccc(NC(=O)Cn2cnc3ccccc32)cc1C,20,-2%,x,11,30%,2%
O=C(CSc1nnc(-c2cnccn2)n1Cc1ccco1)c1ccc2ccccc2c1,-37,13%,-17%,-5,10µM*,0%
Cc1cc(C(=O)C(=O)NC(C)C)c(C)n1-c1ccc([N+](=O)[O-])cc1,6,7.4µM*,0%,-2,u,3%
O=C(N/N=C/c1ccc(Cl)cc1)c1ccc2c(c1)OCO2,90*,85%,4%,51*,-3%,-1%
O=C(O)C1(c2ccccc2)CCN(S(=O)(=O)c2ccc(F)c(F)c2)CC1,-18,16%,-15%,-1,4%,-1%
CCCn1c(N)c(C(=O)CSc2nc(C)cs2)c(=O)[nH]c1=O,17,0%,2%,7,x,3%
O=C(NC(Cc1c[nH]c2ccccc12)C(=O)O)/C(=C\c1ccccc1)NC(=O)c1ccccc1 (configuration not stated),13,10%,2%,-3,10µM*,1%
CC1CC1C(=O)Nc1nc(-c2ccc(Cl)s2)cs1 (configuration not stated),131*,-28%,x,38*,-1%,0%
COc1cccc(NC(=S)/C(=C(\[O-])c2ccc(OC(F)F)cc2)[n+]2ccccc2)c1,24,i,x,20,u,1%
CC(=O)c1ccc(S(=O)(=O)N2CCN(C(=O)c3ccc(-n4nc(C)c(Cl)c4C)cc3)CC2)cc1,x,u,x,x,13µM*,4%
O=c1c2ccccc2nnn1CSc1nnc2sc3ccccc3n12,79*,195%,0%,38*,114%,-3%
O=C(COC(=O)CCCSc1nc2ccccc2[nH]1)Nc1ccc(Cl)cc1,-4,10%,-19%,-4,-23%,4%
Cc1ccc2oc(-c3ccco3)nc2c1,101*,237%,-4%,42*,0%,-5%
CCOC(=O)Cc1csc(NC(=O)COc2ccc(C)c(C)c2)n1,41*,121%,-6%,33*,32%,-2%
COc1ccc(NS(=O)(=O)c2cccc(C(=O)NNC(=O)CNC(=O)c3cccc(C)c3)c2)cc1,12,0%,-5%,-4,3%,-1%
CC(C)CCNC(=O)c1cc(-c2cccs2)nc2ccccc12,15,x,-4%,-2,24%,-1%
Cc1ncc(CN2CCCC(C(=O)Nc3ccc(-n4ccnc4C)cc3)C2)cn1 (configuration not stated),4,14%,-6%,-3,5%,0%
COc1cccc(C(=O)Nc2cccc3cccnc23)c1OC,x,42%,-10%,22*,133%,1%
COc1cc(-c2[nH]nc3c2C(c2ccco2)C(C#N)=C(N)O3)cc(OC)c1OC (configuration not stated),-10,u,29%,-3,u,0%
COC(=O)CN(c1ccccc1)S(=O)(=O)c1cc(Br)ccc1OC,3,8%,-2%,3,u,0%
COc1ccc(-c2cc(=O)c3c(O)cc(O)cc3o2)cc1,x,3%,x,x,18%,x
COc1ccc(CCNC(=S)c2ccccc2)cc1OC,21,4.7µM*,-5%,-1,5.2µM*,0%
Cc1cc([N+](=O)[O-])cc(C)c1OCC(=O)N/N=C/c1ccc(OC(=O)c2ccccc2Br)cc1,10,3%,10%,0,10µM*,4%
O=C(Nc1nc2n(n1)C(c1ccccc1)CC(c1ccc(Cl)cc1)N2)c1ccco1 (configuration not stated),19,13µM*,-7%,1,u,0%
SMILES,Shiga toxin inh,Pf growth 48h,NS1 function inh,Cycloheximide cs,Pf growth 96h,SARS PLpro yeast
CN(C)S(=O)(=O)c1cccc(-c2csc(N/N=C/c3ccco3)n2)c1,22,u,u,14*,-6%,0%
COc1cccc(C2Nc3ccccc3C(=O)N2c2ccc(F)cc2)c1O (configuration not stated),79*,x,-1%,59*,223%,-2%
CCOc1ccc(CCNC(=O)c2cccc(S(=O)(=O)N3CCOCC3)c2)cc1OCC,x,u,x,x,u,-1%
CC1CCN(C(=O)COC(=O)c2ccccc2C(=O)c2ccccc2)CC1,x,x,x,x,x,-2%
CCOc1cc(/C=C2\CN(C)C/C(=C\c3ccc(O)c(OCC)c3)C2=O)ccc1O,7,2%[0.00184 µM],1%,27*,u,-1%
CCOc1ccc(C(=O)NCCN2CCOCC2)cc1,-1,25%,8%,4,-10%,-2%
Cc1cc(C)n(-c2nc3ccccc3[nH]c2=O)n1,13,-4%,7%,7,-7%,-15%
c1ccc(-c2noc(-c3cccc4ccccc34)n2)nc1,41*,275%,-121%,43*,14%,-9%
CCOC(=O)c1cc2c(ccn2C)n1CC(=O)N1CCN(c2ccccc2OC)CC1,-22,u,15%,-4,-8%,0%
CC(=O)Nc1sc(C)c(C)c1C(=O)OCC(=O)N(CCC#N)c1cc(C)cc(C)c1,x,u,x,x,u,-3%
Cc1ccc(NC(=O)c2ccc(Cl)c(S(=O)(=O)N3CCCCCC3)c2)nc1,x,u,x,x,u,0%
O=C(c1ccc(S(=O)(=O)N2CCCC2)cc1)N1CCCCCC1,2,u,3%,1,-3%,1%
CCOc1ccc(N(CC(=O)O)S(=O)(=O)c2cccnc2)cc1,-13,x,2%,-9,15µM*,3%
COc1ccccc1N1CC(C)(C)C(=O)N(C(=O)c2ccc(C)cc2)C1=S,22,50%,-10%,6,77%,0%
Nn1c(SCC(=O)Nc2nccs2)nnc1-c1ccccn1,x,14%,x,x,-9%,x
OCCC1CN(Cc2ccc(Oc3ncccn3)cc2)CCN1Cc1ccc(F)c(F)c1 (configuration not stated),18,4%,-4%,-1,8%,0%
Cc1cccc(S(=O)(=O)Nc2nc3ccccc3nc2NCc2ccc3c(c2)OCO3)c1,-3,5%,18%,10,2%,6%
O=C(CN(c1ccc(F)cc1)S(=O)(=O)c1ccc2c(c1)OCCO2)N1CCOCC1,-2,7%,-10%,-2,1µM*,6%
CC(C)(C)c1ccc(/C=C2\Oc3cc(O)ccc3C2=O)cc1,125*,u,-31%,61*,u,-11%
CN1CCN(c2ncnc3c2cnn3C)CC1,12,8%,-3%,-1,32%,0%

# Bioassay records from PubChem.
